This is a sample that favours compounds with a hit; in the whole collection about 1.8% have one here.
Rtt109 HAT inh: inhibitors of C. albicans Rtt109/Vps75 HAT, primary screen, biochemical, ThioGlo CoA-SH fluorescence, plate reader; purified Rtt109/Vps75, 4 h; inhibition, % at 34.9 µM; 330,000 compounds, 0.16% hits; AID 540336, 2011;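 active means inhibition of at least 50% in every replicate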
NOD2-RIPK2 inh: NOD2-RIPK2 binding disruptors in cells, primary screen, fluorescence, CHO cells, BLA complementation; Receptor-interacting serine/threonine-protein kinase 2 (Homo sapiens), O43353; CCF4 ratio; inhibition, % at 4.98 µM; 360,000 compounds, 0.38% hits; in the data active means inhibition above about 21%;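 further: 0% = vehicle only and 100% = reference blocker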
Target sequence (O43353 whole entry, looked up): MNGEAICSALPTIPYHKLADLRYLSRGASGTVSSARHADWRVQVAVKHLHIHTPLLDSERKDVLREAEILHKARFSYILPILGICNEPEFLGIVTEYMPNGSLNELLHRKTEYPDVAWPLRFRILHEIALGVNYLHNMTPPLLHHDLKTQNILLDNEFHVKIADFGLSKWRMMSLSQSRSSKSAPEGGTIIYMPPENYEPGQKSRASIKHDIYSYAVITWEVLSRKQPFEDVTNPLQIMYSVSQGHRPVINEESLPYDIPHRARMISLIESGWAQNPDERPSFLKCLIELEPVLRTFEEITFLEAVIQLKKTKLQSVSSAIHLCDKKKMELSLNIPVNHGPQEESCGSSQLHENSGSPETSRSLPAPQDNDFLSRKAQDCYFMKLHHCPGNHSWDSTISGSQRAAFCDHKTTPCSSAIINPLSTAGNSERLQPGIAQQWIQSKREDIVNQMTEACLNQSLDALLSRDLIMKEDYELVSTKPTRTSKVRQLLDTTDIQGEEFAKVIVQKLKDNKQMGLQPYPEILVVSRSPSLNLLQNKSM
TLR9-MyD88 inh: inhibitors of TLR9-MyD88 association in cells, primary screen, cell-based, CHO, BLA complementation, fluorescence; Toll-like receptor 9 (Homo sapiens) + Myeloid differentiation primary response protein …; CCF4 FRET ratio; inhibition, % at 4.98 µM; 340,000 compounds, 0.21% hits; AID 504734, 2011;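 active means inhibition above the mean over all tested compounds plus 3 SD, cut at about 21% in these data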;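 further: 0% = DMSO only wells and 100% = clavulanate BLA inhibitor control wells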
m5-HT2A agonist: mouse Htr2a agonists via beta-arrestin recruitment, primary screen, cell-based, luminescence; activation, % at 7.6 µM; 360,000 compounds, 0.66% hits; AID 624169, 2012; CHO-K1 mHTR2A beta-arrestin complementation; percent of 30 µM serotonin response; 5-hydroxytryptamine receptor 2A (Mus musculus), P35363;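 active means activation above a run cutoff, the mean activation of all tested compounds plus 3 SD, cut at about 14% in these data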;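 further: 0% = plate median of compound wells and 100% = 30 µM serotonin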
LANA-H2B inh: blockers of LANA interaction with H2A/H2B – biochemical, FP readout, HTS, primary screen | Protein LANA1 (Human herpesvirus 8 type P (isolate GK18)), Q9QR71 | inhibition, % (test concentration not listed) | 320,000 compounds, 0.6% hits | cell-free LANA-H2A/H2B peptide, fluorescence polarization | AID 2629, 2010; in the data active means inhibition mostly above about 10%, no sharp cut-off; inactive means mostly below about 6.7%
TLR4-MyD88 BLA: inhibitors of TLR4-MyD88 association in cells, primary screen, cell-based, HeLa CL3-4, BLA complementation, FRET ratio | Toll-like receptor 4 (Homo sapiens) + Myeloid differentiation primary response protein … | HeLa CL3-4 TLR4/MyD88 BLA complementation | inhibition, % at 8.4 µM | 200,000 compounds, 0.18% hits | AID 861, 2007; in the data active means inhibition above about 25%;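 further: 0% = vehicle and 100% = reference inhibitor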
MOR ag counter: OPRM1 agonists via beta-arrestin recruitment, confirmation, counter-screen for mouse HTR2A agonist project, cell-based, luminescence, single concentration. activation, % at 9.3 µM. AID 624380, 2012. U2OS OPRM1 beta-arrestin PathHunter; DMSO 0%, DAMGO 9.3 µM 100%. shares compounds with m5-HT2A agonist. 2,300 compounds, 5.3% hits;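 active means mean activation above the mean of DMSO-only wells plus 3 SD, cut at about 0.5% in these data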
m5-HT2A ag conf: mouse HTR2A agonists, beta-arrestin recruitment, confirmation, cell-based, luminescence, CHO-K1 PathHunter, triplicate; shares compounds with m5-HT2A agonist; DMSO 0%, 30 µM serotonin 100%; activation, % at 7.6 µM; 2,300 compounds, 19% hits;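 active means mean activation across triplicates above the hit threshold derived in the original primary screen, cut at about 15% in these data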
The depositor's hits bear a star.

For CC(C)C(c1nnnn1C1CCCC1)N1CCC(C(N)=O)CC1 (stereo unspecified) the results were Rtt109 HAT inh -6, NOD2-RIPK2 inh -6, TLR9-MyD88 inh 7, m5-HT2A agonist 0, LANA-H2B inh -3 and TLR4-MyD88 BLA -8.
For COc1cccc(CCNS(=O)(=O)CCNC(=O)c2cccc(OC)c2)c1 the results were NOD2-RIPK2 inh -5, TLR9-MyD88 inh 2, m5-HT2A agonist -6 and LANA-H2B inh -2.
COc1ccc(CN2CCN(c3ccccn3)CC2)c(OC)c1 was read as Rtt109 HAT inh -12, NOD2-RIPK2 inh -2, TLR9-MyD88 inh -10, m5-HT2A agonist 40*, LANA-H2B inh 4, TLR4-MyD88 BLA 4, MOR ag counter 0 and m5-HT2A ag conf 82*.
Screening CC(C)(Cc1nc2ccccc2[nH]1)c1nc2ccccc2[nH]1 returned NOD2-RIPK2 inh -5, TLR9-MyD88 inh -3 and m5-HT2A agonist 0.
Screening C[C@H](CO)N1C[C@H](C)[C@@H](CN(C)Cc2cccc3c2OCCCO3)OCc2cnnn2CCCC1=O returned NOD2-RIPK2 inh -7, TLR9-MyD88 inh 6, m5-HT2A agonist 19*, MOR ag counter 0 and m5-HT2A ag conf -2.
CCOc1ccc(C(=O)Nc2ccc(NC(=O)c3ccccc3)cc2)cc1Br was read as Rtt109 HAT inh -5, NOD2-RIPK2 inh 3, TLR9-MyD88 inh 9, m5-HT2A agonist 25*, LANA-H2B inh -1, MOR ag counter -1 and m5-HT2A ag conf -1.
`CCCCN(C)C(=O)c1sc(=O)n(Cc2cc(Cl)ccc2OC)c1C` gave NOD2-RIPK2 inh -5, m5-HT2A agonist 17*, MOR ag counter -1 and m5-HT2A ag conf -6.
For O=C(CCN1CCN(c2ccccc2)CC1)N/N=C/c1ccc(O)c(O)c1O the results were NOD2-RIPK2 inh -8, TLR9-MyD88 inh 4, m5-HT2A agonist 15*, TLR4-MyD88 BLA 14, MOR ag counter 0 and m5-HT2A ag conf 51*.
For CC(C)(C)C(=O)c1c(N)[nH]c(C(=O)c2ccccc2)c1-c1ccc(Cl)cc1Cl the results were NOD2-RIPK2 inh 10, m5-HT2A agonist 16*, MOR ag counter 0 and m5-HT2A ag conf -1.
Screening O=C(Nc1ccc(F)cc1)Nc1nnc([C@@H]2C[C@H](O)[C@@H](CO)O2)s1 returned NOD2-RIPK2 inh -11 and m5-HT2A agonist 8.
`CSc1cccc(NC(=S)N(CCCN2CCCC2)Cc2cccs2)c1` gave Rtt109 HAT inh -2, NOD2-RIPK2 inh -2, TLR9-MyD88 inh 4, m5-HT2A agonist 43*, LANA-H2B inh -3, TLR4-MyD88 BLA 0, MOR ag counter -1 and m5-HT2A ag conf 15*.
C(=C\c1ccccc1)/CN1CCN(C(c2cccc3ccccc23)c2nnnn2-c2ccc3c(c2)OCCO3)CC1 (stereo unspecified) was read as NOD2-RIPK2 inh -9 and m5-HT2A agonist -10.

Compound activity as filed in PubChem.
